# From ChEMBL document CHEMBL4513216, “Probing the Open Global Health Chemical Diversity Library for Multistage-Active Starting Points for Next-Generation Antimalarials” (ACS Infect Dis, 2020)
# Screen size: about 69,000 compounds; about 8,600 (12%) showed an effect of 50% or more. Only a selection was taken, and strong results are over-represented in it overall.
# Test system: Plasmodium berghei
# Experiment: Screen against P. berghei liver stage (PbLuc), transformed with Luciferase, at 10uM
# Format: functional, HepG2
# Conditions: tested at 10 uM
row,SMILES,INHIBITION [%]
1,Cc1ccc(CN2CCC3(CC2)C(=O)N(CCO)CCN3C)o1,18.6
2,C1CCC(CNC2CCCN(Cc3noc(C4CC4)n3)C2)CC1 (configuration not stated),31.6
3,CCc1ccccc1OCCN(C)C(=O)CN1CCCC1,59.1
4,OCCN1CCN(Cc2cc3c(cc2Br)OCCO3)CC1,31.5
5,Cc1cnc(NC2CCc3c(ccc(=O)n3CC3CC3)C2)nc1 (configuration not stated),81.5
6,Cc1cc(C(F)(F)F)nn1CCCNC(=O)C1CCCC1,43.2
7,Cc1cc(NCc2ccc(N3CCNC(=O)C3)cc2)nc(C)n1,61.8
8,CN1CCCC(CCC(=O)N2CCc3sc(C(=O)N(C)C)cc3C2)C1 (configuration not stated),73.6
9,Cc1cc(C)nc(NC(=O)NCCCSc2nncn2C)n1,9
10,CC(C)[C@H](Nc1nc(C2CCCC2)nc2c1cnn2C)C(N)=O,28.5
11,Cc1nc(C)c(C(=O)NCc2nc3cccc(C)c3n2C)o1,88.8
12,CCN1CCCn2c(nc(CNC(=O)c3cnoc3C)cc2=O)C1,-24
13,COCC1CC2(CCN(Cc3ccoc3)CC2)CN1Cc1ccccn1 (configuration not stated),48.4
14,COc1cccc2c1CCCCN2C(=O)c1oc(C)nc1C,53.7
15,COCc1nc(C(=O)OCC2CCN(c3ccccc3)C2)cs1 (configuration not stated),18.3
16,CSCc1cc(C(=O)NC2(C#N)CCSC2)ccc1F (configuration not stated),-77.6
17,N#CCCCn1cnc2c(F)cc(Br)cc2c1=O,46.4
18,NC(=O)CN1CCCN(C(=O)Cc2ccc3ccccc3c2)CC1,-9.98
19,Cc1cc(C)nc(N2CCC(c3c(C(N)=O)sc4ccccc34)C2)n1 (configuration not stated),-14.2
20,COCC(O)CN1CCC(=O)N(CC2CC2)Cc2ccccc21 (configuration not stated),21.5
21,CNC(=O)CCc1cc(C2CCCCN2C(C)C)nc(C)n1 (configuration not stated),15.1
22,Cc1cccc2nc(CN3CCCC3Cn3cccn3)cn12 (configuration not stated),19.4

row,SMILES,INHIBITION [%]
1,Cc1nnc2n1CCN(C(=O)C1CCN(Cc3ccccc3)CC1)C2,35.7
2,CC(=O)c1ccc(C(=O)NCCCOC(C)c2ccccc2)s1 (configuration not stated),29.2
3,NC(=O)CSCC(=O)NC1(c2cccc(Cl)c2)CC1,38.6
4,O=C(Cn1cc(I)cn1)NCC1CCC1,27.5
5,c1cn(-c2nccnc2C2CCCN(C3CCOCC3)C2)cn1 (configuration not stated),18.805
6,Cn1cc(C2COC3(CCN(C(=O)c4ccsc4)CC3)C2)cn1 (configuration not stated),69.5
7,O=C(c1ccc(F)c(F)c1)N1CCN2CCCC2C1 (configuration not stated),9.52
8,COCCCC1(C(=O)O)CCCN(C(=O)c2ccc(Cl)cc2F)C1 (configuration not stated),39.3
9,Cc1cc(CN(C2CC2)C(C)C(C)C)on1 (configuration not stated),-21.8
10,CN(C)c1nccc(N2CCO[C@H]3CN(Cc4ccsc4)C[C@H]32)n1,65.1
11,CC(=O)N1CCc2[nH]nc(C(=O)N3CC=CC3)c2C1,23.1
12,O=C(Nc1c(N2CCCC2)cccc1N1CCCC1)c1ccccn1,55.4
13,Cc1nc(C(C)C)sc1C(=O)NCCSc1ccccn1,-71.3
14,Cc1nn(C)c2nc(N(Cc3nccs3)C3CC3)sc12,33.2
15,CC(C)(C)N1CC(C(=O)N2CC(Oc3ccc(F)cc3)C2)CC1=O (configuration not stated),18.5
16,Cc1ccccc1CCC1CCCN(C(=O)Cc2cc(=O)[nH]c(N)n2)C1 (configuration not stated),-33
17,CN(C)c1cnn(CC(=O)N2Cc3ccccc3C2)c(=O)c1,31.4
18,CCc1nc(CN(C(C)=O)C2CCN(CCc3cccs3)C2)no1 (configuration not stated),36.1
19,CC1CN(C)CCN1CC(=O)NCCOc1cccc(F)c1 (configuration not stated),22.007
20,CCO[C@H]1CN(C)C[C@@H]1NC(=O)c1cc(C)nc2c(C)c(C)ccc12,35
21,CC(Cn1cccn1)NC(=O)C1=Cc2ccccc2OC1 (configuration not stated),-40.7
22,COc1ncccc1C(=O)N1CCc2c(ncnc2N2CCOCC2)C1,-102

row,SMILES,INHIBITION [%]
1,O=C(NCc1cc[nH]n1)N1CCCC(N2CCCC2)C1 (configuration not stated),16.9
2,COc1ccccc1N1CCN(C(=O)CSCC2CC2)C(C)C1 (configuration not stated),51.2
3,COCCCNC(=O)CN(C)C(=O)c1ccc(OC)cc1O,7.925
4,CN(Cc1ccc(Cl)c(F)c1)C(=O)c1ccncc1F,36.2
5,COCC1c2c(cnn2CC2CC2)CCN1Cc1ccsc1 (configuration not stated),-37.9
6,NC(=O)CCC1CCCN(c2ccc3ccc(F)cc3n2)C1 (configuration not stated),-65.4
7,CCCc1nnc(NCCc2noc(C3CCCC3)n2)o1,22.5
8,CCOc1ccnc(N2CCN(C(=O)c3cc[nH]n3)CC2)n1,-1.14
9,Cc1nc(C)n(CC2CCCN(Cc3cccc(F)c3F)C2)n1 (configuration not stated),31.2
10,CCC(=O)Nc1cccc(OCC(=O)N(C)Cc2nc(C)c[nH]2)c1,3.82
11,OC1(CNc2cc(C(F)(F)F)nc3ccccc23)CCOCC1,-32.3
12,O=C(COCC(F)(F)F)NS(=O)(=O)c1ccc2c(c1)OCCCO2,63.5
13,COc1ccc(C)cc1CN1CCn2cccc2C1C (configuration not stated),84.2
14,CCOc1ccc(N2CCCN=C2NC(=O)c2cccc(OC)c2)cc1,54.9
15,O=C(O)[C@@H]1CCN(C(=O)c2cscn2)[C@@H]1c1ccc(F)cc1,-35.5
16,COc1cc(NC2CCCN(c3ncccn3)C2)cc(OC)c1 (configuration not stated),23.1
17,CC(C)n1cnnc1C1CCCN(C(=O)COCc2ccccc2)C1 (configuration not stated),2.3
18,Cc1cccc(SC2CCN(C(=O)CCCS(N)(=O)=O)CC2)c1,32.8
19,O=C(Nc1ccccc1F)C1CN(C(=O)c2ccc3c(c2)OCO3)C1,46.1
20,CN(Cc1ccco1)[C@@H]1CN(CC2CCOCC2)[C@@H]2CCCO[C@H]12,33.4
21,CNC(=O)[C@H]1C[C@@H]2CN(S(=O)(=O)c3ccc(F)cc3)C[C@@H]2N1C,35.8
22,O=C(O)c1nnn(-c2cccc(C(F)(F)F)c2)c1C1CC1,12.9

row,SMILES,INHIBITION [%]
1,COc1ccccc1OC1CN(Cc2ccc(C(=O)O)cc2)C1,14.3
2,COc1ccccc1NC(=O)N1CCCC1c1ccco1 (configuration not stated),1.45
3,COc1cccc(-c2n[nH]cc2-c2nc(CC3CCN(C)CC3)no2)c1,59.7
4,CCc1nc(CN2CCCC(NCc3nc4ccccc4o3)C2)no1 (configuration not stated),-21.7
5,Cc1nn(C)c(C)c1CC(=O)N1CCCC(n2ccnc2)C1 (configuration not stated),44.3
6,CCOCC(=O)N1C[C@@H]2CCN(c3cnccn3)C[C@@H]2C1,32.1
7,CC(CC(=O)O)CC(=O)Nc1sc2c(c1C(N)=O)CCc1ccccc1-2 (configuration not stated),27.5
8,CN(C)CCN(Cc1ccc(C#N)cc1)C(=O)c1ccn(C)c(=O)c1,8.38
9,CSCC(CCO)NC(=O)Nc1cccc(Br)c1 (configuration not stated),-4.94
10,CCN(C)c1ccc(CNC(=O)c2cc(C(N)=O)cs2)cc1F,-59.2
11,CN(Cc1cccc(Cl)c1)S(=O)(=O)N1CCOCC1,-14.2
12,Cc1nc(O)c2nnn(C[C@H]3CCCN3C(=O)c3ccccc3F)c2n1,28
13,Cc1ccc(C(=O)N2CCC3(CCN3c3ncccn3)C2)cn1 (configuration not stated),78.9
14,O=C(O)c1cncc(Cc2ccccc2F)c1,-8.58
15,COC(=O)c1ccc(S(=O)(=O)N2CCC(Oc3cccnn3)CC2)cc1,26.6
16,Cc1nc(CNC(=O)N(C)Cc2cnn(C)c2)cs1,15.05
17,CCNC(=O)[C@@H]1C[C@@H](N)CN1C(=O)c1[nH]c2ccccc2c1CC,11.5
18,CC(C)n1ccnc1CN1CCOC(CC2CCCCC2)C1 (configuration not stated),50
19,O=C(c1cccnc1)N1CCCC(c2ccnc3nccn23)C1 (configuration not stated),9.3875
20,Cc1cccc(C(=O)N2Cc3ccccc3C3(CCN(C)CC3)C2)n1,36.9
21,COc1cc(N2CCC3(CC2)OCC(=O)NC3C)ncn1 (configuration not stated),10.6
22,O=C(C1CC1)N1CCC(C(=O)N2CCC(c3ccc(F)cc3)C2)CC1 (configuration not stated),61.9

row,SMILES,INHIBITION [%]
1,Cc1cccc(C2(C(=O)NCC3CN(C)CCO3)CC2)c1 (configuration not stated),19.8
2,COC(C)(CNS(=O)(=O)c1cnn(C)c1)c1ccccc1F (configuration not stated),-19.1
3,Cc1nc(CN2CCCC(N(C)Cc3nc(C)c(C)o3)C2)no1 (configuration not stated),-31.8
4,CC(=O)N1CCCC2(C1)CN(c1nncs1)CCO2 (configuration not stated),34
5,Cc1cc(N2CCC(c3n[nH]c4nccnc34)C2)ncn1 (configuration not stated),-4.51
6,CC(=O)N1CCCN(C(=O)c2ccc(Cn3ccccc3=O)o2)CC1,19.45
7,CN1CC[C@@H]2[C@@H]1CCN2Cc1ccc2c(c1)OCO2,35.8
8,CCC(CC)n1nc(C)cc1NC(=O)C1CCCO1 (configuration not stated),-56.4
9,CC(=O)NCC1CCCN(Cc2nc(Cc3ccccc3F)no2)C1 (configuration not stated),20.4
10,Cc1c(C(C)NC(=O)N2CCN(C3CCCC3)CC2)cnn1C (configuration not stated),70.9
11,O=C(COC1CCCC1)NS(=O)(=O)c1ccc2c(c1)OCCCO2,8.64
12,CN(C)[C@H]1CCCCN(C(=O)CCc2csc(N)n2)C1,16.8
13,Fc1ccc(-c2noc([C@@H]3Cc4nc[nH]c4CN3)n2)cc1,-9.26
14,CN(C)C(=O)Cn1cc(C(=O)NCCc2ccc(C(F)(F)F)cc2)nn1,-25.9
15,CC(=O)N1CCN(Cc2ccc(F)cc2)CC2(CC(=O)N(C)C2)C1 (configuration not stated),-6.05
16,O=C(c1csc(C2CC2)n1)N1CCCCC1Cn1cccn1 (configuration not stated),52.5
17,COc1cccc(CN2C[C@@H]3COC[C@]3(COCc3ccccn3)C2)c1,53.2
18,Cc1noc(CC2CCN(C(=O)C(c3ccccc3C)N(C)C)CC2)n1 (configuration not stated),-21.1
19,Cc1ccccc1CN(CCN(C)C)Cc1ccc(C(=O)O)cc1,-4.37
